Measurements taken from PubChem BioAssay (NCATS).
Records with an inconclusive call do not appear. Entries that show only a call come without a potency. A number with no mark means an inactive call. Calls of active or inactive are those of the source. Calls come from the whole dose curve; as a rule, active = well fitted curve in the direction sought with a large enough effect; inconclusive = small, poorly fitted or top-dose-only effect, or another doubt; inactive = no such curve, though single readings can be large; an effect the other way counts as inactive or inconclusive.

Columns and labels:
[1] = biological target: Cellular tumor antigen p53 (Homo sapiens) (UniProt P04637); experiment: Primary qHTS for small molecule compounds that upregulate eGFP-tagged delta133p53alpha (in N-terminal) cells. (AID 2060322); settings: NCI-H358 eGFP-delta133p53alpha fluorescence, 24 h; activation: active compounds read high; note: nearly all actives have a fitted effect of over 75% in size; note: potency is the fitted concentration of half-maximal effect;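 for activation: cells pre-induced with doxycycline then dosed without doxycycline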
Outline: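 NCI-H358 cells pre-induced 24 h with 10 ng/ml doxycycline for eGFP-delta133p53alpha, plated dox-free and exposed 24 h at 37C to titrated compounds. Fixed, Hoechst-stained; gated GFP peak intensity by laser scanning cytometry, normalized to DMSO (0%) and 57.5 uM 5-azacytidine (100%).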

[2] = biological target: Aldehyde dehydrogenase, mitochondrial (Homo sapiens) (UniProt P05091); experiment: qHTS for Inhibitors of the Aldehyde Dehydrogenase Family (ALDH2) Primary screen (AID 2061308); settings: ALDH2 enzyme inhibition qHTS, 1536-well; series mostly up to 56 µM; note: nearly all actives have a fitted effect of over 55% in size
[3] = biological target: Retinaldehyde dehydrogenase 3 (Homo sapiens) (UniProt P47895); experiment: qHTS for Inhibitors of the Aldehyde Dehydrogenase Family (ALDH1A3) Primary screen (AID 2061315); settings: ALDH inhibition qHTS; series mostly up to 56 µM

Sequence of Cellular tumor antigen p53 (Homo sapiens) (P04637 whole entry, looked up): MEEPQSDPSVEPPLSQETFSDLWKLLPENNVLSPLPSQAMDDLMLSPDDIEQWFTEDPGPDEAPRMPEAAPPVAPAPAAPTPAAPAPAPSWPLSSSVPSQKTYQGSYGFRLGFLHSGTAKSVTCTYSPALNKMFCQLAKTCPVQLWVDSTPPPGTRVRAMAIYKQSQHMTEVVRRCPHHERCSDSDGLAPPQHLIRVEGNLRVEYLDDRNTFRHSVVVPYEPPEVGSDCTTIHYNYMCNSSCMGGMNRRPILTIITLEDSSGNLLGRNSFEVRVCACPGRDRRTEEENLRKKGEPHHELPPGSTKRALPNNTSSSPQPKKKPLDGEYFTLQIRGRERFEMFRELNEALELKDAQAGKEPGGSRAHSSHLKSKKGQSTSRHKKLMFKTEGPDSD

SMILES | activation [1] [%] | Potency [2] | Potency [3] | Potency [1]
C[C@H]1C(=O)N2c3ccccc3[C@@]3(O)C[C@@H]4C(=O)N[C@](C)(c5nc6ccccc6c(=O)n54)N1[C@@H]23 | -2.29 | inactive | inactive | –
CC(C)(C)c1ccc(C(=O)Nc2cc(Cl)c(Br)cc2C(=O)O)cc1 | -3.67 | inactive | inactive | –
CC(=O)c1c(C)cc(O[C@@H]2O[C@H](CO)[C@@H](O)[C@H](O)[C@H]2O)cc1O | -9.92 | inactive | inactive | –
CCc1cccc(CC)c1-n1c(C=C(C)C)c(C(=O)N2CCNCC2)cc(-c2nc(-c3ccc(C(F)(F)F)cc3)cs2)c1=O | 26.3 | inactive | inactive | –
CC(=O)[C@@H]1CC[C@]2(C(=O)O)CC[C@]3(C)C(CCC4[C@@]5(C)CC[C@H](O)C(C)(C)C5CC[C@]43C)C12 (some centres not stated) | 8.4 | inactive | inactive | –
C=C(C(=O)O)C1CC2=C(C)C(=O)CC2C(C)CC1O (configuration not stated) | – | inactive | inactive | 12 µM (active)
CC1(C)CC[C@]2(C(=O)O[C@@H]3O[C@H](CO)[C@@H](O)[C@H](O)[C@H]3O)CC[C@]3(C)C(=CCC4[C@@]5(C)C[C@@H](O)[C@H](O)[C@@](C)(CO)C5[C@H](O)C[C@]43C)C2C1 (some centres not stated) | 3.82 | inactive | inactive | –
COc1cc2c(c(OC)c1CC=C(C)C)C[C@H](c1ccc(O)cc1O)CO2 | 12.5 | inactive | inactive | –
C/C1=C\C[C@H](O[C@@H]2O[C@H](CO)[C@@H](O)[C@H](O)[C@H]2O)/C(C)=C/[C@H]2OC(=O)[C@H](C)[C@@H]2CC1 | -8.04 | inactive | inactive | –
